Reference: PubChem BioAssay (NCATS)
Results filed as inconclusive are left out. Entries that show only a call come without a potency. The source made the active and inactive calls. The call rests on the fitted dose curve; in most records, active means well fitted cell-killing curve with a large enough effect; inconclusive means small, poorly fitted or top-dose-only effect; inactive means no such curve, though single readings can be large or run the other way.

Experiment: qHTS of pediatric cancer cell lines to identify multiple opportunities for drug repurposing: Confirmatory screen for DAOY cells (AID 1347114); further: nearly all actives have a fitted effect of over 65% in size
Conditions: DAOY medulloblastoma cells viability, cytotoxicity qHTS; series mostly up to 45.9 µM
Description: Drug repurposing or repositioning has been offered as a strategy for drug development in oncology programs. This approach has special potential for childhood cancers and other rare or orphan diseases, where the expected return on new drug development has been a disincentive to pharmaceuticals.
In this project we exploit the poly-pharmacology of drugs to discover new indications via phenotypic screening of a panel of 19 well-characterized cell lines derived from solid tumors seen in children and adolescents. The goal is to identify approved drugs with previously unrecognized anticancer properties that has the potential to reveal new mechanisms and biological processes involved in carcinogenesis or drug resistance. We employed a titration-based paradigm (quantitative high-throughput screening or qHTS), where all compounds were tested at multiple concentrations for their effect on cell viability. Concentration-response curves (CRCs) were derived directly from the primary screen, and both potency and efficacy values were used to identify compounds with robust bioactivity profiles. We screened the NIH Chemical Genomics Center (NCGC) Pharmaceutical Collection (NPC) and Mechanism Interrogation Plate (MIPE) small molecule collections of approved and investigational compounds against these cell lines; and measured metabolically active cells after 48 hours of compound treatment as a proxy for cell viability.
Assay Submitter: Nathalia J. Martinez, National Center for Advancing Translational Sciences, National Institutes of Health, Rockville, MD, USA; email: natalia.martinez@nih.gov
[1] Shen, M et al. Quantitative high-throughput phenotypic screening of pediatric cancer cell lines identifies multiple opportunities for drug repurposing. Oncotarget 2017 Dec 19;9(4):4758-4772. PMID 29435139.
The cells were obtained from University of North Carolina (UNC), Pediatric Preclinical Testing Program (PPT), and Coriell Institute (CI).
qHTS cell viability assay:
Cells were assayed in growth media at a density of 500-1,000 cells/well. Five microliters of cells were dispensed into 1,536-well, white, solid-bottom, TC-treated plates (Greiner Bio One) using a multidrop dispenser and incubated at 37 degrees C, 5% CO2, under a humidified atmosphere for 5 hours. Twenty-three nanoliters of compounds and controls (neutral control DMSO or positive control bortezomib at final concentration of 2.3 µM) were subsequently transferred by Kalypsys pintool. For primary screens, the MIPE collection was tested at 11-point dilutions (final concentrations range from 0.78 nM to 46 µM) and the NPC collection at 8-point dilutions (final concentrations range from 0.59 nM to 46 µM). Compounds tested in follow-up screens were assayed at 11-point dilutions. Cells were incubated for 48 hours, followed by addition of 3 uL of CellTiter-Glo (Promega). After a 15 min incubation at room temperature, samples were analyzed for luminescence intensity using a ViewLux High-throughput CCD imager equipped with clear filters.
Potency means the concentration at half of the fitted maximal effect.

Q: Which Potency does the source give for `Cc1ccc([N+](=O)[O-])[c]2c1[O][Hg]2` here?
A: The Potency was 5.22 µM (active).

Q: For `O=C(O)Cc1ccccc1`, which Potency is on record?
A: The Potency was “inactive”.

Q: For `CCCCCCCCC(=O)NCc1ccc(O)c(OC)c1`, which Potency is on record?
A: The Potency was “inactive”.

Q: Which Potency does the source give for `CCc1ccc(C2CCNCC2)cc1` here?
A: Its Potency is “inactive”.

Q: With `ClC1=C(Cl)C2(Cl)C(CBr)CC1(Cl)C2(Cl)Cl` (stereo unspecified) as the molecule, how does the Potency read?
A: The Potency was “inactive”.

Q: For `COC(=O)C1=CCCN(C)C1`, which Potency is on record?
A: The Potency was “inactive”.

Q: For `COc1ccc2c(C(=O)c3ccc(Cl)cc3)c(C)n(CC(=O)O)c2c1`, which Potency is on record?
A: Its Potency is “inactive”.

Q: Which Potency does the source give for `CC[n+]1c(-c2ccccc2)c2cc(N)ccc2c2ccc(N)cc21` here?
A: Its Potency is 13.1 µM (active).

Q: Which Potency does the source give for `CCCCCCCCCCCC[N+](C)(C)CCOc1ccccc1` here?
A: Its Potency is 18.5 µM (active).

Q: For `C[C@@H]1C[C@@H]([C@H](O)CC2CC(=O)NC(=O)C2)C(=O)[C@@H](C)C1`, which Potency is on record?
A: Its Potency is “inactive”.

Q: With `COc1ccc(C(=O)N2CCCC2=O)cc1` as the molecule, how does the Potency read?
A: Its Potency is “inactive”.
